Records with an inconclusive call do not appear. Entries that show only a call come without a potency. Values without a mark were called inactive. Active and inactive are the calls of the source. Calls come from the whole dose curve; as a rule, active = well fitted curve in the direction sought with a large enough effect; inconclusive = small, poorly fitted or top-dose-only effect, or another doubt; inactive = no such curve, though single readings can be large; an effect the other way counts as inactive or inconclusive.
Legend:
[1] = qHTS of pediatric cancer cell lines to identify multiple opportunities for drug repurposing: Confirmatory screen for TC32 cells (AID 1347118);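 note: potency is the fitted concentration of half-maximal effect; cells exposed to compound for 48 h before the read; nearly all actives have a fitted effect of over 65% in size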
Outline: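 TC32 cells, 500-1,000/well in growth medium, compound-treated 48 h at 37 °C; viability from CellTiter-Glo luminescence. Primary screen: MIPE 11-point (0.78 nM–46 µM final), NPC 8-point (0.59 nM–46 µM final); confirmatory at 11-point dilutions.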

[2] = qHTS of pediatric cancer cell lines to identify multiple opportunities for drug repurposing: Confirmatory screen for control Hh wild type fibroblast cells (AID 1347121); note: nearly all actives have a fitted effect of over 70% in size; note: potency is the fitted concentration of half-maximal effect
Outline: (§1)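 Cells (500-1,000/well) rested 5 h, then received compounds for 48 h; metabolically active cells were measured by CellTiter-Glo luminescence. Final concentrations spanned up to 46 µM (MIPE, 11-point) or 0.59 nM-46 µM (NPC, 8-point) in primary screens, 11-point in follow-ups.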

[3] = qHTS of pediatric cancer cell lines to identify multiple opportunities for drug repurposing: Confirmatory screen for Rh41 cells (AID 1347123);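 note: 48 h compound exposure; nearly all actives have a fitted effect of over 60% in size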; note: potency is the fitted concentration of half-maximal effect
Outline: as §1

[4] = qHTS of pediatric cancer cell lines to identify multiple opportunities for drug repurposing: Confirmatory screen for Rh30 cells (AID 1347126); note: nearly all actives have a fitted effect of over 55% in size; note: potency is the fitted concentration of half-maximal effect
Outline: as §1

[5] = qHTS of pediatric cancer cell lines to identify multiple opportunities for drug repurposing: Confirmatory screen for Saos-2 cells (AID 1347127); note: nearly all actives have a fitted effect of over 60% in size; note: potency is the fitted concentration of half-maximal effect
Outline: as §1

[6] = test system: Zika virus NS2B-NS3 protease; experiment: Primary screen GU AMC qHTS for Zika virus inhibitors (AID 1347154); note: nearly all actives have a fitted effect of over 70% in size; note: potency is the fitted concentration of half-maximal effect
Outline: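 Fluorogenic AMC-substrate cleavage by noncovalent NS2B-NS3 protease complex (25 nM, pH 8.0 Tris buffer with Tween 20) followed for 15 minutes at room temperature (~20% conversion). Percent inhibition from ex340/em450 signal change, fitted by 4-parameter Hill equation.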

[7] = qHTS of pediatric cancer cell lines to identify multiple opportunities for drug repurposing: Confirmatory screen for RD cells (AID 1347124);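 note: cells exposed to compound for 48 h before viability readout; nearly all actives have a fitted effect of over 65% in size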
Outline: as §1

[8] = qHTS of pediatric cancer cell lines to identify multiple opportunities for drug repurposing: Confirmatory screen for MG 63 (6-TG R) cells (AID 1347119); note: nearly all actives have a fitted effect of over 55% in size; note: potency is the fitted concentration of half-maximal effect
Outline: as §1

[9] = qHTS of pediatric cancer cell lines to identify multiple opportunities for drug repurposing: Confirmatory screen for U-2 OS cells (AID 1347122); note: nearly all actives have a fitted effect of over 65% in size; note: potency is the fitted concentration of half-maximal effect
Outline: as §1

[10] = qHTS of pediatric cancer cell lines to identify multiple opportunities for drug repurposing: Confirmatory screen for Rh18 cells (AID 1347125); note: nearly all actives have a fitted effect of over 55% in size
Outline: as §1

[11] = qHTS of pediatric cancer cell lines to identify multiple opportunities for drug repurposing: Confirmatory screen for SK-N-SH cells (AID 1347129);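 note: cells exposed to compound for 48 h before viability read; nearly all actives have a fitted effect of over 60% in size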
Outline: as §1

[12] = qHTS of pediatric cancer cell lines to identify multiple opportunities for drug repurposing: Confirmatory screen for OHS-50 cells (AID 1347128);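 note: potency is the fitted concentration of half-maximal effect; compound exposure lasted 48 h at 37 degrees C; nearly all actives have a fitted effect of over 55% in size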
Outline: as §1

[13] = test system: Zika virus NS2B-NS3 protease (linked construct); experiment: Confirmatory screen NINDS AMC qHTS for Zika virus inhibitors (AID 1347152); note: potency is the fitted concentration of half-maximal effect; nearly all actives have a fitted effect of over 70% in size
Outline: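 Purified NS2B-NS3 protease with NS2B hydrophilic domain linked to NS3 protease domain by flexible linker, 1 nM final in 10 mM Tris-HCl pH 8.0, 0.01% Tween 20. Compounds preincubated 15 min, room temperature; Bz-Nle-KRR-AMC 10 microM (Km 18.3 µM); 15-min fluorescence change, 4-parameter Hill fit.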

[14] = test system: Zika virus NS2B-NS3 protease (unlinked complex); experiment: Confirmatory screen GU AMC qHTS for Zika virus inhibitors (AID 1347153);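 note: enzyme at 25 nM with substrate at 10 µM below its Km of 18.3 µM; potency is the fitted concentration of half-maximal effect; nearly all actives have a fitted effect of over 70% in size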
Outline: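 Unlinked NS2B-NS3 complex (25 nM) in 10 mM Tris-HCl pH 8.0, 0.01% Tween 20 preincubated 15 min with compound, then 10 microM Bz-Nle-KRR-AMC (Km 18.3 µM). Fluorescence change over 15 min, normalized, Hill-fitted.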

[15] = Confirmatory screen GU Rhodamine qHTS for Zika virus inhibitors qHTS (AID 1347157); note: nearly all actives have a fitted effect of over 70% in size; note: potency is the fitted concentration of half-maximal effect
Outline: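 Percent inhibition came from the 15-min rise in Rhodamine110 fluorescence (1.5 microM substrate, ~15% conversion), normalized to no-inhibitor and no-enzyme wells and Hill-fitted. Unlinked protease, 25 nM, pH 8.0 Tris buffer; compounds up to 114 microM, 15-min preincubation.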

For `CCC(=C(c1ccccc1)c1ccc(OCCN(C)C)cc1)c1ccccc1`, the Potency [1] was 20.8 µM (active), the Potency [2] was “inactive” and the Potency [3] was “inactive”. For the same compound, the Potency [4] was “inactive”, the Potency [5] was 18.5 µM (active) and the Potency [6] was “inactive”.
For `C=CC(=O)N1CCC[C@@H](n2nc(-c3ccc(Oc4ccccc4)cc3)c3c(N)ncnc32)C1`, the Potency [1] was 7.37 µM (active), the Potency [2] was “inactive” and the Potency [3] was 14.7 µM (active). The Potency [7] was “inactive” and the Potency [4] was 10.4 µM (active).
For `Cc1c(Cn2c(C)nc3c(C(=O)O)cc(N4CCOCC4)cc32)cccc1C(F)(F)F`, the Potency [8] was “inactive”, the Potency [2] was “inactive” and the Potency [9] was 23.3 µM (active). For the same compound, the Potency [3] was “inactive”, the Potency [7] was “inactive” and the Potency [10] was “inactive”. For the same compound, the Potency [4] was “inactive” and the Potency [5] was “inactive”.
With `Cc1nc(Nc2n[nH]c3c2CN(C(=O)N[C@H](CN(C)C)c2ccccc2)C3(C)C)c2sccc2n1` the Potency [2] was “inactive”, the Potency [9] was “inactive” and the Potency [3] was “inactive”. The Potency [7] was “inactive”, the Potency [4] was “inactive” and the Potency [5] was “inactive”. The Potency [11] was “inactive” and the Potency [6] was “inactive”.
In the case of `Cc1ccc2nc(NC(=O)CSc3nc4c(c(=O)n3-c3ccccc3)SCC4)sc2c1`, the Potency [1] is reported as 8.27 µM (active), the Potency [8] is reported as 5.22 µM (active) and the Potency [2] is reported as 14.7 µM (active). The Potency [3] was 20.8 µM (active), the Potency [10] was “inactive” and the Potency [4] was “inactive”. For the same compound, the Potency [5] was “inactive”.
In the case of `COc1cc2nccc(Oc3ccc(NC(=O)C4(C(=O)Nc5ccc(F)cc5)CC4)cc3)c2cc1OC`, the Potency [1] is reported as 18.5 µM (active), the Potency [2] is reported as “inactive” and the Potency [9] is reported as 23.3 µM (active). The Potency [3] was 26.1 µM (active), the Potency [7] was “inactive” and the Potency [5] was 18.5 µM (active). The Potency [12] was 20.8 µM (active) and the Potency [6] was “inactive”.
With `COc1cc(C(=O)NS(=O)(=O)c2ccccc2C)ccc1Cc1cn(C)c2ccc(NC(=O)OC3CCCC3)cc12` the Potency [13] was 9.61 µM (active), the Potency [14] was 17.1 µM (active) and the Potency [6] was 12.6 µM (active).
With `COCCOc1ccc2c(c1)ncn2-c1ccc2cccc(N3CCC(N)CC3)c2n1` the Potency [6] was “inactive”.
For `O=c1[nH]c(=O)n(C2CCCO2)cc1F` (configuration not stated), the Potency [6] was “inactive”.
In the case of `COc1cc(C(C)C)c2c(c1)S(=O)(=O)N(COc1cc(=O)n3cccc(OCCN4CCCCC4)c3n1)C2=O`, the Potency [6] is reported as “inactive”.
With `O=C(CCCCCCNC(=O)c1cnc(N(c2ccccc2)c2ccccc2)nc1)NO` the Potency [6] was “inactive”.
In the case of `COc1cc2ncn(-c3cc(OCc4ccccc4C(F)(F)F)c(C(N)=O)s3)c2cc1OC`, the Potency [6] is reported as “inactive”.
In the case of `CN(C)c1nc(Cc2ccc(NC(=O)c3ccc4ccccc4c3)cc2)nc(Cl)c1CC(=O)O`, the Potency [6] is reported as “inactive”.
In the case of `O=C(Nc1nc2cccc(-c3ccc(CN4CCS(=O)(=O)CC4)cc3)n2n1)C1CC1`, the Potency [6] is reported as “inactive”.
In the case of `Nc1ncnc2c1c(-c1cccc(OCc3ccccc3)c1)cn2C1CC(CN2CCCC2)C1` (configuration not stated), the Potency [6] is reported as “inactive”.
`COc1ccc(CC2c3cc(OC)c(OC)cc3CC[N+]2(C)CCC(=O)OCCCCCOC(=O)CC[N+]2(C)CCc3cc(OC)c(OC)cc3C2Cc2ccc(OC)c(OC)c2)cc1OC` (configuration not stated) showed an activity change, negative = inhibition [6] of 4.96% [at 6.83 µM].
For `CCCCOc1c(C(=O)c2c(F)cc(C)cc2F)cnc2n[nH]cc12`, the Potency [6] was “inactive”.
With `CC(C)=CCCC(C)=CCCC(C)=CCSc1ccccc1C(=O)O` the Potency [6] was 13.6 µM (active).
In the case of `Cn1c2cc(S(C)=O)sc2c2cnn(Cc3cccc(N)c3)c(=O)c21` (configuration not stated), the Potency [6] is reported as “inactive”.
For `CC1(O)CC(c2nc(-c3ccc4ccc(-c5ccccc5)nc4c3)c3c(N)nccn23)C1` (configuration not stated), the Potency [6] was “inactive”.
In the case of `COc1ccc(C(=O)CC2(O)C(=O)Nc3c(Cl)ccc(Cl)c32)cc1` (configuration not stated), the Potency [6] is reported as “inactive”.
With `COc1cc2c(Oc3ccc4[nH]c(C)cc4c3F)ncnc2cc1OCCCN1CCCC1` the Potency [6] was “inactive”.
With `Nc1ccc(C(=O)c2cc3c(ccc4ccccc43)[nH]2)cc1` the Potency [6] was “inactive”.
In the case of `Cc1cccc(C=NNc2cc(N3CCOCC3)nc(OCCc3ccccn3)n2)c1`, the Potency [6] is reported as “inactive”.
In the case of `Cn1cc(-c2ccncc2)c(-c2ccc(OCc3ccc4ccccc4n3)cc2)n1`, the Potency [6] is reported as “inactive”.
In the case of `O=C(c1cncc(Br)c1)N1CCC(N2CCCC2)CC1`, the Potency [6] is reported as “inactive”.
In the case of `Clc1cccc(-c2nnnn2Cc2cccnc2)c1Cl`, the Potency [6] is reported as “inactive”.
In the case of `COC(=O)C1=C(C)NC(C)=C(C(=O)OCCN2CCN(C(c3ccccc3)c3ccccc3)CC2)C1c1cccc([N+](=O)[O-])c1` (configuration not stated), the Potency [6] is reported as “inactive”.
For `CNc1nccc(-c2cccnc2Oc2cc(C(=O)Nc3cccc(C(F)(F)F)c3)ccc2C)n1`, the Potency [6] was “inactive”.
In the case of `CCC[C@H](NC(=O)C(C#N)=Cc1cccc(Br)n1)c1ccccc1`, the Potency [6] is reported as “inactive”.
For `CC(C)(O)CCc1ccc(OCc2cc(-c3cccc(OC(F)F)c3)c3ncccc3c2)cc1`, the Potency [6] was “inactive”.
With `CCCn1c(=O)c2[nH]c(-c3cnn(Cc4cccc(C(F)(F)F)c4)c3)nc2n(CC)c1=O` the Potency [6] was “inactive”.
In the case of `COc1cc(OC2CCN(C)CC2)ccc1Nc1ncc2c(n1)n(C1CCCC1)c(=O)n2C`, the Potency [6] is reported as “inactive”.
In the case of `COc1cc2ncnc(Nc3ccc(F)c(Cl)c3)c2cc1NC(=O)C=CCN1CCCCC1`, the Potency [6] is reported as “inactive”.
For `COc1c(N2C[C@@H]3CCCN[C@H]3C2)c(F)cc2c(=O)c(C(=O)O)cn(C3CC3)c12`, the Potency [6] was 30.4 µM (active).
With `Cn1cncc1[C@@](N)(c1ccc(Cl)cc1)c1ccc2c(c1)c(-c1cccc(Cl)c1)cc(=O)n2C` the Potency [6] was “inactive”.
In the case of `COc1cc(-c2nn(C3CCC(N4CCN(C(C)=O)CC4)CC3)c3ncnc(N)c23)ccc1NC(=O)c1cc2ccccc2n1C` (configuration not stated), the Potency [6] is reported as “inactive”.
In the case of `COc1ccc2c(c1)CC[C@@H](CN(C)CC(=O)O)[C@H]2c1ccccc1`, the Potency [6] is reported as “inactive”.
With `COc1cc(C)c(Sc2cnc(NC(=O)c3ccc(CNC(C)C(C)C)cc3)s2)cc1C(=O)N1CCN(C(C)=O)CC1` (configuration not stated) the Potency [6] was “inactive”.
For `C[C@@H]1COC(Nc2ccc3ncnc(Nc4ccc(OCc5nccs5)c(Cl)c4)c3c2)=N1`, the Potency [6] was “inactive”.
For `CN(C1CCc2c(c3ccccc3n2CC(=O)O)C1)S(=O)(=O)c1ccc(F)cc1` (configuration not stated), the Potency [6] was “inactive”.
In the case of `O=C(O)[C@H](Cc1c[nH]c2ccccc12)N1C(=O)c2ccccc2C1=O`, the Potency [6] is reported as “inactive”.
For `O=C(O)Cn1nnc(-c2cc(N3CCC(Oc4cc(F)ccc4Br)CC3)no2)n1`, the Potency [15] was 27.8 µM (active).
For `COc1cc2c(cc1-c1c(C)noc1C)ncc1[nH]c(=O)n([C@H](C)c3ccccn3)c12`, the Potency [15] was “inactive”.
